RECQ1 helicase = RECQ1 (human) helicase inhibition. P46063. RECQ1 DNA unwinding, red fluorescence kinetic read. Potency, µM (series often up to 57.3 µM), without a hit: at the top dose activity, negative = inhibition, actives largely listed as inhibitors. hit rate 0.54% among 240,000. AID 2549;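 further: plate controls were vehicle for no effect and no enzyme for full effect; nearly all actives have a fitted effect of over 30% in size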
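RECQ1T1 50 nM; forked duplex (20 bp + 30-nt ss tails) 200 nM, ATP 2 mM final; pH 8.0, 2 mM MgCl2, 2.5 ug/ml poly(dI-dC); 15 min compound preincubation; discontinuous kinetic read over 2 h at RT.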
ERG-DNA inh = blocks human ERG Ets domain binding to DNA; P11308; fluorescence polarization, His-ERG Ets domain / labelled DNA; Potency, µM (doses to about 76.9 µM), without a hit: at the highest dose FP activity, negative = inhibition, hits mostly inhibitors; hit rate 0.028% among 370,000; active means well fitted inhibition curve with a large enough effect in the polarisation, with a control signal flat; inconclusive means small, poorly fitted or top-dose-only effect, or effect the other way, or a change in a side signal; inactive means no such curve, though single readings can be large or run the other way; the % refers to the polarisation;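 further: polarization taken with two DNA probes labelled with fluorescein and Texas red; % of control where 0% means no effect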
Target sequence (P11308 whole entry, looked up, the tested form may be a part): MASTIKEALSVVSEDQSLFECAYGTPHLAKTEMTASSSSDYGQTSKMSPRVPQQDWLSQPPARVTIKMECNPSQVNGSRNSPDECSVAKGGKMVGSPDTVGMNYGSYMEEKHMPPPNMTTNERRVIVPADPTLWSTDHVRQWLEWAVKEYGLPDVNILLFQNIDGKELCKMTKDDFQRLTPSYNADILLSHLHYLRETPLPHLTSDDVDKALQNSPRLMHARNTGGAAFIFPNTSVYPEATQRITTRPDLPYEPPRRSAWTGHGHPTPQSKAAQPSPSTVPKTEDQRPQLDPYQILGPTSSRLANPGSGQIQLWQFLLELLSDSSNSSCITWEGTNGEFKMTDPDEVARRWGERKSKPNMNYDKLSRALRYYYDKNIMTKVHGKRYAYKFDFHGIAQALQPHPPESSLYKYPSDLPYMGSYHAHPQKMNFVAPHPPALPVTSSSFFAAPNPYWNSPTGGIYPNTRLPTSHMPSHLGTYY
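His-tagged ERG Ets domain (1 uM in the protein solution; 300mM KCl, 50mM Tris-HCl, 1mM EDTA, 1mM DTT, pH 7.5) received compound, then a probe mix of 5 nM fluorescein-DNA and 100nM Texas-615-DNA. Fluorescence polarization was read for both dyes.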
BLM inh = blocks DNA unwinding by human BLM helicase | recombinant BLM DNA unwinding, fluorescence dequenching | AID 2528 | hit rate 0.2% among 350,000 | Potency, µM (highest dose often 56.1 µM), without a hit: at the highest dose activity change, negative = inhibition, most hits filed as inhibitors;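 further: plate controls were vehicle for no effect and no enzyme for full effect; nearly all actives have a fitted effect of over 35% in size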
TexasRed fluor = counter-screen for TRb-SRC2 inhibitors: fluorescence interference. TRb/SRC2 Texas Red total fluorescence interference. Potency, µM (highest dose often 106 µM), for the others: at the highest dose fluorescence change, negative = quenching. hit rate 0.29% among 280,000. AID 1479; active means well fitted curve in either direction with a large enough effect; inconclusive means small, poorly fitted or top-dose-only effect; further: on the % scale 0 is the no-effect control and ±100 the full control effect
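Human TRβ ligand-binding domain (0.6 uM) and Texas Red SRC2 peptide (20 nM) in Tris buffer with 1 uM T3 and 5% DMSO were incubated with pinned compound for 5 hr at ambient temperature. Total fluorescence was computed as S + 2P (555/632 nm).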
RGS12 GoLoco inh = blocks human Gai1 binding to RGS12 GoLoco peptide, red readout; P63096; Gai1:RGS12 GoLoco peptide FP, rhodamine, 10 min; Potency, µM (doses to about 61.6 µM), without a hit: at the highest dose activity, negative = inhibition, usual class: inhibitors; hit rate 0.44% among 230,000; active means well fitted inhibition curve with a large enough effect, not every such curve was filed as active; inactive means no such curve, though single readings can be large or run the other way; further: on the % scale 0 is the no-effect control and ±100 the full control effect; nearly all actives have a fitted effect of over 30% in size
TRb SRC2 PPI = TRbeta-SRC2 interaction inhibition | AID 1469 | hit rate 0.065% among 280,000 | TRbeta-SRC2 peptide binding, fluorescence polarization; receptor liganded with 1 µM T3 | Potency, µM (series often up to 106 µM), without a hit: top-dose activity change, negative = inhibition, actives largely listed as inhibitors;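 further: plate controls were bound peptide for no effect and peptide without receptor for full effect; nearly all actives have a fitted effect of over 50% in size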
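Binding of a 20-amino-acid Texas Red SRC2 peptide (20 nM) to TRb ligand-binding domain (0.6 uM) with agonist T3 at 1 uM was followed by fluorescence polarization after a 5 hr room-temperature incubation.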
Numbers without * were called inactive; i = inactive; u = inconclusive; x = no result shown; [ ] = dose if it differs, or a comment. Sampled rows, rich in hits. Any-hit rate of the full collection: about 0.71%. Unless noted, the call rests on the fitted dose curve; in most records, active means well fitted curve in the direction sought with a large enough effect; inconclusive means small, poorly fitted or top-dose-only effect, or another doubt; inactive means no such curve, though single readings can be large; an effect the other way counts as inactive or inconclusive. Potency means the concentration at half of the fitted maximal effect.

SMILES | RECQ1 helicase | ERG-DNA inh | BLM inh | TexasRed fluor | RGS12 GoLoco inh | TRb SRC2 PPI
O=C(NCCc1csc(-c2ccccc2)n1)c1c(F)cccc1Cl | 0% | -2% | -1% | -1% | 10% | 4%
CC1(C)CC(N2CCCC2)=CC(=[N+]2CCCCC2)C1 | -9% | 5% | 1% | -3% | 6.3µM* | 3%
O=C(O)CCc1ccc(-c2ccccc2)n1-c1cccc(Br)c1 | x | -1% | -2% | -3% | x | 1%
Cc1ccc(OCC(=O)NCC2(N3CCOCC3)CCCCC2)cc1C | x | 2% | -4% | 13µM*[quencher] | x | -11%
CCCCCCCCCCCCC/C=C/[C@@H](O)[C@@H](N)CO | -1% | 4% | -1% | u | 15% | 2%
CCc1ccc(/C(C)=N\Nc2ccc([N+](=O)[O-])cc2)cc1 | i | -1% | -5% | 2% | 26% | -1%
c1coc(-c2nc(-c3ccco3)c(-c3ccco3)nc2-c2ccco2)c1 | 4µM* | -3% | 14µM* | 13µM*[quencher] | 24% | 20%
Cn1c(=O)c(C(=O)COC(=O)c2cc(-c3ccco3)nc3ccccc23)c(N)n(CC2CC2)c1=O | 32µM* | x | u | -6% | 25% | 7%
Cc1ccc2nc3sc(C(=O)NCc4ccco4)c(N)c3cc2c1 | -9% | 2% | -5% | -6% | 2% | 0%
COc1ccc(Cl)cc1NC(=O)N1CCC(CN2CCc3ccccc3C2)CC1 | x | -3% | 2% | 56µM*[quencher] | x | -26%
CN1\C(=C/C=C/C=C/C=[N+](C)C)C(C)(C)c2ccccc21 | 25µM* | x | 28µM* | 50µM*[fluorescent] | i | u
Cc1cccc(NC(=O)CN2C(=O)N/C(=C\c3cccn3-c3cccc(C(=O)O)c3)C2=O)c1 | i | -1% | -5% | 0% | -18% | 2%
CC(COc1ccc(C(C)(C)C)cc1)OS(=O)OCCCl (configuration not stated) | x | x | x | 0%[201 µM] | x | -1%[201 µM]
CCOC(=O)c1ccc2c(c1)n(CC)c(/C=C/N(C)c1ccccc1)[n+]2CC | 6% | 4% | 7% | -2% | 1.6µM* | -1%
COCc1cc(O)c(O)c(O)c1-c1c(COC)cc(O)c(O)c1O | 1µM* | x | -2% | -5% | -17% | -2%
CC(=O)O[C@@]12CO[C@@H]1C[C@H](O)[C@@]1(C)C(=O)[C@H](O)C3=C(C)[C@@H](OC(=O)C(O)[C@@H](NC(=O)OC(C)(C)C)c4ccccc4)C[C@@](O)([C@@H](OC(=O)c4ccccc4)[C@H]21)C3(C)C (some centres not stated) | x | x | -2% | x | x | x
Cc1ccc(CN(Cc2ccco2)C(=O)COc2ccc(C(C)C)cc2)cc1 | x | 3% | -8% | 0.0006µM*[quencher] | x | u

Bioassay records: PubChem BioAssay, National Center for Advancing Translational Sciences (NCATS)
